Experimental data taken from PubChem BioAssay (NCI).
This is part of a sample that, as a whole, favours compounds with a hit. Of some 83,000 tested, about 20% had one in any assay.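 The test compound was applied at a single concentration to cells in 96-well plates for 48 hours, and percent growth was recorded.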 Unmarked numbers belong to inactive results. Active and inactive are the calls of the source. How the source made its calls: active means growth percent below 10; inactive means the rest.

Key:
Test in all cases: NCI-60 one-dose screen, 48 h (100 = growth as untreated, 0 = no growth, -100 = all killed)
Details in all cases: 10 µM unless noted
HCT-15 colon = system: HCT-15 colon
HT29 colon = system: HT29 colon
SNB-75 CNS = system: SNB-75 CNS
SNB-19 CNS = system: SNB-19 CNS
U251 CNS = system: U251 CNS
PC-3 prostate = system: PC-3 prostate
SK-MEL-5 melanoma = system: SK-MEL-5 melanoma
UACC-62 melanoma = system: UACC-62 melanoma
LOX IMVI melanoma = system: LOX IMVI melanoma
EKVX NSCLC = system: EKVX NSCLC
SN12C renal = system: SN12C renal
UO-31 renal = system: UO-31 renal
TK-10 renal = system: TK-10 renal
ACHN renal = system: ACHN renal
CAKI-1 renal = system: CAKI-1 renal
A498 renal = system: A498 renal
MOLT-4 leukemia = system: MOLT-4 leukemia
SK-MEL-2 melanoma = system: SK-MEL-2 melanoma
CCRF-CEM leukemia = system: CCRF-CEM leukemia
SK-MEL-28 melanoma = system: SK-MEL-28 melanoma

| Compound | growth (HCT-15 colon) | growth (HT29 colon) | growth (SNB-75 CNS) | growth (SNB-19 CNS) | growth (U251 CNS) | growth (PC-3 prostate) | growth (SK-MEL-5 melanoma) | growth (UACC-62 melanoma) | growth (LOX IMVI melanoma) | growth (EKVX NSCLC) | growth (SN12C renal) | growth (UO-31 renal) | growth (TK-10 renal) | growth (ACHN renal) | growth (CAKI-1 renal) | growth (A498 renal) | growth (MOLT-4 leukemia) | growth (SK-MEL-2 melanoma) | growth (CCRF-CEM leukemia) | growth (SK-MEL-28 melanoma) |
| --- | --- | --- | --- | --- | --- | --- | --- | --- | --- | --- | --- | --- | --- | --- | --- | --- | --- | --- | --- | --- |
| CN(C)c1ccc(C(=C2C=CC(=[N+](C)C)C=C2)c2ccc(N(C)C)cc2)cc1 (tested in a mixture with another compound) | -74.7% (active) | -87.3% (active) | -97.3% (active) | -99.1% (active) | -95.8% (active) | -38% (active) | -99.3% (active) | -64.4% (active) | -89.2% (active) | -35.6% (active) | -48.3% (active) | -80.8% (active) | -79.2% (active) | -98.6% (active) | -43.7% (active) | -93.2% (active) | -23.7% (active) | – | – | – |
| CCCCCCCCCCCCCCCC[N+](C)(CCO)Cc1cnc[nH]1 (stereo unspecified) | 23.5% | -58.8% (active) | -86.6% (active) | -98.8% (active) | -86.5% (active) | -37.5% (active) | -99.8% (active) | -76.4% (active) | -79% (active) | 38.1% | -4.78% (active) | 27.6% | -35.1% (active) | 3.11% (active) | 40.9% | -5.4% (active) | -77.2% (active) | -78.5% (active) | – | – |
| O=C(CC1(O)C(=O)Nc2c(Cl)ccc(Cl)c21)c1ccc(Cl)cc1Cl (stereo unspecified) | 101% | 90.3% | 70.1% | 107% | 96.4% | 81% | 100% | 97.8% | 100% | 85.2% | 104% | 86.2% | 105% | 107% | 93.8% | 79.7% | 106% | 98.9% | 112% | – |
| N#Cc1ccc([N+](=O)[O-])o1 | 104% | 93.9% | 109% | 101% | 90% | 93.3% | 96.8% | 95.4% | – | 105% | 106% | 92.6% | 108% | 104% | 104% | 98.5% | 99.5% | 91% | 102% | 106% |
| O=[N+]([O-])c1ccc2c(N=Nc3ccc4ccccc4c3O)c(O)cc(S(=O)(=O)O)c2c1 | 85.1% | 104% | 105% | 79.7% | 57.7% | 77.2% | 85% | 79.4% | 66.2% | 95.2% | 99.4% | 62.6% | 91.6% | 78.7% | 60.1% | 108% | 91.7% | – | 63.6% | – |
| C[N+](C)=c1ccc2nc3c(cc(NCCCNc4cc5oc6cc(=[N+](C)C)ccc-6nc5c5ccccc45)c4ccccc43)oc-2c1 | -29.2% (active) | -32.5% (active) | 39.6% | -24.6% (active) | -20.1% (active) | 6.83% (active) | -96.3% (active) | 43.3% | -45.5% (active) | 45.6% | -25.5% (active) | 45.1% | 115% | 25.3% | 53.8% | 109% | 5.25% (active) | 90.4% | 11.3% | – |
| C1=C(c2ccccc2)C(c2ccc(OCCN3CCCCC3)cc2)Oc2ccccc21 (stereo unspecified) | 23.2% | 1.98% (active) | 56.5% | 53.7% | 38.2% | 60.6% | -95.5% (active) | -41% (active) | -76.9% (active) | 69.1% | 55.3% | 56.7% | 74.9% | 71.5% | 30% | 94% | 47.1% | – | 37.5% | -51.2% (active) |
| CN(C)C(=O)SC1=C(c2c(Cl)cccc2Cl)C(=O)c2ccccc21 | -22.4% (active) | -35.3% (active) | 49.3% | 97.4% | 90% | 77% | 40.1% | 26.7% | -48% (active) | 0.799% (active) | 82.3% | -34.4% (active) | -43.7% (active) | -43.2% (active) | -28.9% (active) | 115% | -22.5% (active) | 136% | 0.862% (active) | – |
| CCC(CC)COC(=O)c1ccc(O)c(O)c1 | 49.2% | 96.8% | 75% | 74.6% | 50.9% | 33.8% | 83.3% | 76.8% | – | 93.7% | 45.8% | 26.3% | 82.5% | 72.5% | 40.6% | – | 30.3% | 85.6% | 15.2% | 95.1% |
| O=C(/C=C/C=C/c1ccccc1)c1ccco1 | 92.2% | 85.4% | 83% | 92.5% | 56.4% | 85.9% | 91.1% | 72.1% | 64.8% | 112% | 99.8% | 62.6% | 128% | 107% | 97.3% | – | – | – | 30.2% | 123% |
| O=C1C2=C(Nc3cc([N+](=O)[O-])ccc3N2)OC1c1c2ccccc2cc2ccccc12 (stereo unspecified) | 20.5% | 51.4% | 52.4% | 40.2% | 31.4% | 20.5% | 56.7% | 44.6% | 38.1% | 43.6% | 30.6% | 28.3% | 73.5% | 51.4% | 53.1% | 104% | 8.22% (active) | – | 9.72% (active) | – |
| Cc1cc2nc(CS)[nH]c2cc1C | 101% | 89.9% | 75.5% | 93.3% | 85.1% | 87.4% | 87.7% | 84.4% | 88% | 84.8% | 102% | 83.1% | 131% | 92% | 43.9% | – | -39.5% (active) | 101% | 55% | – |
| COC(=O)c1nc(=S)[nH]c(C(=O)OC)c1C(=O)c1ccccn1 | 16.8% | 34.5% | 57.2% | 43.1% | 31% | 31.1% | -26.2% (active) | 11.9% | – | 34.9% | 39.1% | 11.7% | 47.6% | 10.2% | 15% | 145% | 2.29% (active) | – | 10.7% | 38.1% |
| O=C1c2ccccc2C(=O)c2sc(Nc3cccc(Cl)c3)nc21 | -67.3% (active) | 76.1% | -85.2% (active) | 42.8% | -47.3% (active) | 3.03% (active) | -82.6% (active) | -55.6% (active) | – | 7.78% (active) | -71.3% (active) | -5.49% (active) | 147% | -52.8% (active) | 70.4% | 79.3% | -19.6% (active) | -16% (active) | 8.52% (active) | -78.1% (active) |
| CCCCCCC(C)c1ccccc1O (stereo unspecified) (tested in a mixture with another compound) | 105% | 113% | 128% | 106% | 104% | 94.8% | 111% | 99.6% | 95.8% | 110% | 106% | 99.1% | 119% | 110% | 90.1% | – | 102% | – | 99.1% | – |
| CCOc1ccc(-c2nc3ccc(-c4nc5ccc(N6CCN(C)CC6)cc5[nH]4)cc3[nH]2)cc1 | 23.7% | -68.3% (active) | -90.2% (active) | -96.2% (active) | -98.1% (active) | -47.8% (active) | -96.7% (active) | -96.5% (active) | – | -75.5% (active) | -91.4% (active) | 23.2% | -84.9% (active) | -33.8% (active) | -43.8% (active) | -91.6% (active) | -60.5% (active) | – | 4.03% (active) | -88.6% (active) |
